26 compounds from PubChem BioAssay can be followed below.

Activity calls are given as the source filed them. Unless noted, no rule for the calls is given here.

The subject of test [1] is XIP peptide (Xip251-270) binding. Briefly: small-molecule binders of XIP peptide, primary screen, biochemical, small-molecule microarray, fluorescence 635/667 nm, 0.1 µg/mL protein (AID 1182). Conditions: fluorescent protein binding, 635 nm, higher = more signal, called active from +8 up or from −8 down.
A further test deals with XIP peptide (Xip251-270). Briefly: small-molecule binders of XIP peptide, primary screen, biochemical, small-molecule microarray, fluorescence 635/667 nm, 0.5 µg/mL protein (AID 1183). The note with it: small-molecule microarray binding, fluorescence 635 nm; higher = more signal.
The nature of test [2]: Plasmodium falciparum growth inhibition, primary screen, strain 3D7, DAPI fluorescence, 100 nL (AID 1184).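 Also: parasites grown inside human red blood cells in medium with human serum.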 Conditions: P. falciparum 3D7 growth, 3 d, higher = more signal.
For test [3], the target named is Homeobox protein Hox-A13 (Mus musculus) (UniProt Q62424). Briefly: inhibitors of HoxA13-DNA binding, primary screen, biochemical, fluorescence polarization, labeled oligonucleotide (AID 1185). Conditions: 15 min, higher = more signal, called active from +8 up or from −8 down.
Sequence of Homeobox protein Hox-A13 (Mus musculus) (Q62424 whole entry, looked up): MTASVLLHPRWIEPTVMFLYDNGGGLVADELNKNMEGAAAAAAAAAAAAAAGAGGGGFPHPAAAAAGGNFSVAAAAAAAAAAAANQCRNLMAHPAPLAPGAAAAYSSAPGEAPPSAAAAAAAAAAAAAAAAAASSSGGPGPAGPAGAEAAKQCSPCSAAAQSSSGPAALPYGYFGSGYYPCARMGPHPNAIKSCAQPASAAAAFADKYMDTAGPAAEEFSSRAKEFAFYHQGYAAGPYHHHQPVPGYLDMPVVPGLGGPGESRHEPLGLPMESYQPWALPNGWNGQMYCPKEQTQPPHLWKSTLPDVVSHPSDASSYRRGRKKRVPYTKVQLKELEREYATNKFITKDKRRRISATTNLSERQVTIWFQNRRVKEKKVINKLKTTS
Test [4] is described as follows: inhibitors of hydroxyurea-induced Chk1 phosphorylation, primary screen, imaging, HeLa, phospho-Chk1 antibody, percent positive cells (AID 1186). The note with it: hydroxyurea-induced phospho-Chk1 immunofluorescence imaging, higher = more signal.
A short description of test [5]: inhibitors of hydroxyurea-induced Chk1 phosphorylation, primary screen, imaging, HeLa, phospho-Chk1 nuclear intensity (AID 1187). The note with it: hydroxyurea-induced phospho-Chk1 immunofluorescence imaging, higher = more signal.

Turning to `CC(=O)c1ccc(C(O)C2C=CC3C(=O)N(c4ccccc4)C(=O)C3N2Nc2ccc(C(C)C)cc2)cc1` (stereo unspecified), the composite z-score in test [1] is 0.248 (inactive); with XIP peptide (Xip251-270), 0.525. Besides, the z-score in test [2] is -1.33; in test [3], -2.09 (inactive); in test [4], 0.0577 (inactive); in test [5], -0.371 (inactive).

As for `NC(=O)N1C(=O)C2C(C1=O)C1C=C(CCCO)C2C(c2ccc(CN3CCCC3)cc2)N1Cc1cc2c(cc1Br)OCO2` (stereo unspecified), the composite z-score in test [1] is 0.224 (inactive); in the test with XIP peptide (Xip251-270), -0.0073. The z-score was -0.459 in test [2], -4.36 (inactive) in test [3], 0.504 (inactive) in test [4] and 0.519 (inactive) in test [5].

Turning to `C=CCNC(=O)[C@H]1[C@@H]2C(=O)O[C@@H](c3ccccc3)[C@@H](c3ccccc3)N2[C@@H](c2ccccc2OCCO)[C@]12C(=O)N(C(=O)OCCOC)c1ccc(C#Cc3ccc(OC)cc3)cc12`, the composite z-score was 0.559 (inactive) in test [1] and 0.807 in the test on XIP peptide (Xip251-270). Also, the z-score in test [2] is -2.16; in test [3] it was -0.0717 (inactive); in test [4], 0.0629 (inactive); in test [5], 0.539 (inactive).

Turning to `COC(=O)[C@@]1(Cc2ccc(F)cc2)[C@H]2c3cc(C(=O)N4CCCC4)n(Cc4ccccn4)c3C[C@H]2CN1C(=O)c1ccccc1`, the composite z-score in test [1] was 0.224 (inactive); in the test with XIP peptide (Xip251-270), 0.769. The z-score in test [2] is -1.68; in test [3] it was -4.98 (inactive); in test [4], 0.0348 (inactive); in test [5], -0.0643 (inactive).

For the compound `CCCCC(O)C1C=CC2C(=O)N(c3ccccc3)C(=O)C2N1Nc1ccc([N+](=O)[O-])cc1` (stereo unspecified), the values for the composite z-score (in test [1]; in the test with XIP peptide (Xip251-270)) were 0.0204 (inactive) and 0.598, respectively. In addition, the z-score in test [2] is -0.496; in test [3], -4.62 (inactive); in test [4], 0.391 (inactive); in test [5], 0.501 (inactive).

For `[N-]=[N+]=Nc1ccccc1[C@@H]1OC(c2ccc(OCCCO)cc2)=N[C@]1(CCS(=O)(=O)c1ccccc1)C(=O)NCC(O)CO` (stereo partly specified), the composite z-score in test [1] was 0.0574 (inactive); in the test on XIP peptide (Xip251-270) it was 0.947. In addition, the z-score was -2.21 in test [2], -3.99 (inactive) in test [3], 0.0401 (inactive) in test [4] and 0.225 (inactive) in test [5].

As to `C=C(CCCC)/C(=C/C[C@H](OC(C)=O)c1cccc(OCCO)c1)c1cnc2ccccc2c1`, the figures for the composite z-score (in test [1]; with XIP peptide (Xip251-270)) were -0.0697 (inactive) and 0.0014, respectively. The z-score in test [2] was -2.57; in test [3] it was -4.01 (inactive); in test [4], -0.549 (inactive); in test [5] it was -0.761 (inactive).

For `CCCCCCc1nc(Cc2cc(OC)c(OC)c(OC)c2)cc2c1[Si](C(C)C)(C(C)C)O[C@H]2c1ccccc1`, the composite z-score is -0.0565 (inactive) in test [1] and 0.103 with XIP peptide (Xip251-270). The z-score in test [2] was -2.34; in test [3] it was -3.15 (inactive); in test [4], 0.252 (inactive); in test [5], -0.409 (inactive).

For the compound `CC(C)(C)OC(=O)CC[C@]1(C(=O)NCC(O)CO)N=C(c2ccc(OCCCO)cc2)O[C@H]1c1ccccc1N=[N+]=[N-]` (stereo partly specified), the composite z-score in test [1] was 3.52 (inactive); in the test with XIP peptide (Xip251-270), 0.811. Besides, the z-score in test [2] is -1.45; in test [3], -4.51 (inactive); in test [4], 0.0505 (inactive); in test [5], 0.259 (inactive).

For `C=CC1c2cc(O)c(OC)cc2CCN1C` (stereo unspecified), the composite z-score in test [1] is 0.767 (inactive); in the test with XIP peptide (Xip251-270) it was 0.543. In addition, the z-score in test [2] was 0.166; in test [3], -3.83 (inactive); in test [4], 0.298 (inactive); in test [5], 0.468 (inactive).

As for `COc1ccc(C(O)C2C=CC3C(=O)N(C)C(=O)C3N2N(c2ccccc2)c2ccccc2)cc1` (stereo unspecified), the composite z-score was 0.195 (inactive) in test [1] and 0.512 in the test with XIP peptide (Xip251-270). For the same compound, the z-score was -0.459 in test [2], -6.57 (inactive) in test [3], 0.45 (inactive) in test [4] and -0.508 (inactive) in test [5].

Turning to `C=C1C(=O)C=C2CN(C(=O)c3ccccc3)[C@@](Cc3ccc(OC)cc3)(C(=O)OC)[C@@H]12`, the values for the composite z-score (in test [1]; with XIP peptide (Xip251-270)) were 0.187 (inactive) and 0.691, respectively. In addition, the z-score is -1.17 in test [2], -3.61 (inactive) in test [3], 0.395 (inactive) in test [4] and 0.354 (inactive) in test [5].

For `CCOC(=O)C[C@H]1[C@H](OC(=O)Cc2ccc3c(c2)OCO3)[C@@H](NC(=O)Cc2ccc(OC)cc2)c2cc(OCCCO)ccc2N1C(=O)Cc1ccc(OC)cc1`, the composite z-score in test [1] is -0.0299 (inactive); with XIP peptide (Xip251-270), 0.678. Also, the z-score in test [2] was -1.99; in test [3] it was -1.76 (inactive); in test [4], -1.33 (inactive); in test [5], -1.19 (inactive).

`C=CCC(OC(C)=O)[C@@H]1[C@@H](N(Cc2cc3ccccc3o2)C(=O)Cc2ccc(OC)cc2)c2cc(OCCCO)ccc2N1C(=O)c1ccc2ccccc2n1` (stereo partly specified): the figures for the composite z-score (in test [1]; in the test on XIP peptide (Xip251-270)) were -0.206 (inactive) and -0.454, respectively. The z-score in test [2] is -2.17; in test [3], -2.1 (inactive); in test [4], 0.16 (inactive); in test [5] it was 0.158 (inactive).

Turning to `C=C(COC)C(=O)CC[C@H](OC(=O)c1cccnc1)c1ccc(OCCO)cc1`, the composite z-score was 1.08 (inactive) in test [1] and 0.447 in the test with XIP peptide (Xip251-270). Moreover, the z-score in test [2] is -0.711; in test [3], -5.58 (inactive); in test [4] it was 0.35 (inactive); in test [5], 0.343 (inactive).

For `CC1CC/C=C\[C@H]2OC34C=CCN(Cc5ccccc5)C(=O)[C@H]3N(CCCCCCO)C(=O)[C@@H]4C2C(=O)O1` (stereo partly specified), the composite z-score is 1.32 (inactive) in test [1] and -0.367 in the test with XIP peptide (Xip251-270). The z-score in test [2] is -0.147; in test [3], -5.85 (inactive); in test [4], 0.0339 (inactive); in test [5] it was 0.0311 (inactive).

On to `COc1cc(C(O)C2C=CC3C(=O)N(c4ccccc4)C(=O)C3N2Nc2ccccc2F)cc(OC)c1OC` (stereo unspecified), for which the composite z-score in test [1] is 0.283 (inactive); in the test on XIP peptide (Xip251-270), 0.737. The z-score in test [2] is -0.267; in test [3] it was -4.84 (inactive); in test [4] it was 0.409 (inactive); in test [5], -0.477 (inactive).

In the case of `CN1C(=O)C2C(C1=O)C1C=C(c3ccc(CO)cc3)C2C(C2CC2)N1C` (stereo unspecified), the composite z-score in test [1] was 0.017 (inactive); in the test with XIP peptide (Xip251-270) it was 0.816. The z-score in test [2] was -1.97; in test [3] it was -5.37 (inactive); in test [4], -0.287 (inactive); in test [5] it was -0.232 (inactive).

As for `Cc1ccc(N2C(=O)c3ccccc3[C@](C)(C(=O)NCCCN(C)C)[C@@H]2c2ccc(CO)cc2)nc1`, the composite z-score is 0.0854 (inactive) in test [1] and -0.495 with XIP peptide (Xip251-270). For the same compound, the z-score in test [2] was 0.165; in test [3] it was -2.55 (inactive); in test [4], -0.229 (inactive); in test [5] it was -0.321 (inactive).

As to `C[N+](C)(C)CCCC[C@@H]1NC(=O)[C@H]2C[C@@H](C(=O)NCCCCCNC(=O)CS)[C@@H](c3cccc(OCCO)c3)N2C1=O`, the composite z-score is 0.649 (inactive) in test [1] and -0.203 in the test on XIP peptide (Xip251-270). Moreover, the z-score in test [2] was -0.222; in test [3], -2.8 (inactive); in test [4], 0.0911 (inactive); in test [5], 0.164 (inactive).

On to `Cc1ccc(S[C@]2(C(=O)NC3CC3)CC(=O)N(C(C)C)[C@@H]2c2ccc(CO)cc2I)cc1`, for which the composite z-score in test [1] was 0.717 (inactive); in the test with XIP peptide (Xip251-270), 0.682. In addition, the z-score in test [2] was -1.63; in test [3], -4.06 (inactive); in test [4] it was -0.248 (inactive); in test [5], -0.439 (inactive).

Turning to `CC(C)(C)N1CC=CC23O[C@@H]4C=CCOC(=O)[C@@H]4[C@H]2C(=O)N(CCO)[C@@H]3C1=O` (stereo partly specified), the composite z-score in test [1] is 0.218 (inactive); with XIP peptide (Xip251-270) it was 0.57. Besides, the z-score in test [2] was 0.885; in test [3], -3.33 (inactive); in test [4], 0.121 (inactive); in test [5] it was -0.307 (inactive).

Take `CC1CC/C=C\[C@H]2OC34C=CCN(CCN5CCOCC5)C(=O)[C@H]3N(CCCO)C(=O)[C@@H]4C2C(=O)O1` (stereo partly specified): the composite z-score in test [1] is 0.537 (inactive); in the test with XIP peptide (Xip251-270), -0.868. Besides, the z-score in test [2] was -0.246; in test [3], -6.46 (inactive); in test [4], 0.58 (inactive); in test [5], 0.667 (inactive).

Turning to `[N-]=[N+]=Nc1ccccc1[C@H]1OC(c2ccc(OCCCO)cc2)=N[C@@]1(Cc1ccccc1)C(=O)NCC(O)CO` (stereo partly specified), the composite z-score in test [1] is 0.448 (inactive); in the test on XIP peptide (Xip251-270) it was 0.536. Moreover, the z-score in test [2] was -1.84; in test [3] it was -4.34 (inactive); in test [4], 0.0068 (inactive); in test [5] it was 0.251 (inactive).

Take `CN(C)C(=O)[C@]1(Cc2ccccc2)N=C(c2ccc(OCCCO)cc2)O[C@@H]1c1ccccc1CN=[N+]=[N-]`: the results for the composite z-score (in test [1]; in the test on XIP peptide (Xip251-270)) were 0.245 (inactive) and 0.764, respectively. For the same compound, the z-score is -2.6 in test [2], -4.47 (inactive) in test [3], 0.0164 (inactive) in test [4] and 0.304 (inactive) in test [5].

On to `COc1ccc([Si](C)(C)[C@H]2[C@H](CCO)O[C@@]3(C(=O)N(Cc4ccc(NC(=O)[C@H](C)O)cc4)c4ccccc43)[C@@H]2C)cc1`, for which the composite z-score in test [1] is 3.4 (inactive); with XIP peptide (Xip251-270), 0.596. The z-score in test [2] is -2.7; in test [3], -4.86 (inactive); in test [4], -0.704 (inactive); in test [5], -0.43 (inactive).
